Compounds with a hit are over-represented: about 3.6% of the library has one in this group of screens.
BoNT-F LC inh: blocks Botulinum neurotoxin F light chain protease; Multiplex microsphere protease cleavage assay, flow cytometry; inhibition, % at 10 µM; hit rate 0.22% among 360,000; AID 588497; in the data active = inhibition above about 35%, passing the limit was not always enough; inconclusive = no clear call, values can overlap the other calls; note: plate controls were buffer without enzyme for full effect and enzyme alone for no effect
Autofluor counter: flagged as autofluorescent in microsphere protease counterscreen | compound autofluorescence counterscreen, microsphere flow cytometry; hits give high values | fluorescence intensity (concentration not given with the values) | hit rate 3.1% among 360,000; in the data active = fluorescence intensity above about 16000; inconclusive = no clear call, values can overlap the other calls
BoNT A protease: inhibitors of Botulinum neurotoxin A light chain protease | multiplex microsphere protease substrate cleavage, flow cytometry | inhibition, % at 10 µM | hit rate 0.17% among 360,000; note: plate controls were buffer without enzyme for full effect and enzyme alone for no effect
Anthrax LF prot: inhibitors of Bacillus anthracis lethal factor protease. multiplex microsphere protease cleavage assay, LF. inhibition, % at 10 µM. hit rate 0.12% among 360,000. AID 588501; note: plate controls were buffer without enzyme for full effect and enzyme alone for no effect
MazEF act: MazEF (E. coli) toxin RNase activation; hit rate 0.32% among 350,000; P0AE70; activation, % at 20 µM; AID 504720; FAM/BHQ RNA-DNA oligo cleavage fluorescence, 5 h; in the data active = activation above about 50%
Target sequence (P0AE70 whole entry, looked up): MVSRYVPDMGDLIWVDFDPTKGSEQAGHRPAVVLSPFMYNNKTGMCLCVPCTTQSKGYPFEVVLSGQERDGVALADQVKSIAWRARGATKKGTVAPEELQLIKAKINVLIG
Starred values were filed as active, the others as inactive; ? = inconclusive; . = not tested or not shown. Cut-off read from the data, not from the text of the source, unless noted: active = inhibition above about 30%; inconclusive = no clear call, values can overlap the other calls; inactive = below that.

SMILES | BoNT-F LC inh | Autofluor counter | BoNT A protease | Anthrax LF prot | MazEF act
COc1ccc(O)c(CN2CCN(C/C=C/c3ccccc3)CC2)c1 | -3 | 24344* | -1 | -1 | -3
Cc1[nH]c(=O)[nH]c(=O)c1S(=O)(=O)Nc1cccc(C(F)(F)F)c1 | 3 | 3719 | -2 | 0 | 2
CCC(=O)Nc1nc(C)c(Oc2ccccc2)c(=O)[nH]1 | -2 | 2361 | 0 | 0 | 31
Cn1nc(SCc2ccccc2)c(=O)[nH]c1=O | 0 | 3723 | 0 | 1 | 5
O=S(=O)(c1ccc2ccccc2c1)N(CC(O)COCc1ccco1)c1ccccc1 (centres undefined) | -2 | 23464* | -1 | -6 | 0
COC(=O)NC1CCS(=O)(=O)C1 (centres undefined) | -7 | 17672* | ? | -4 | -1
O=C(c1ccc(C(=O)N2CCCCCC2)cc1)N1CCCCCC1 | -3 | 3856 | 0 | -6 | 7
Cc1ccc(S(=O)(=O)NCCC(=O)Nc2cccc(Cl)c2)cc1 | -7 | 9074 | 0 | 1 | -4
CCc1ccc(OCC(=O)Nc2ccc(S(=O)(=O)N3CCCC3)cc2)c(Br)c1 | -5 | 23390* | -3 | -2 | 1
COc1cccc(CNCCSc2nnnn2C)c1OC | -6 | 22850* | -2 | -2 | 1
Cc1ccc(S(=O)(=O)N2CCN(S(=O)(=O)c3ccccc3Br)C2=O)cc1 | 0 | 3667 | 0 | 2 | 1
CCn1c(SCc2nc(-c3ccccc3)no2)nnc1-c1cccs1 | 3 | 4159 | 0 | 2 | 4
CCNC(=O)n1nccc1C(C)Oc1cccc(C(F)(F)F)c1 (centres undefined) | 0 | 21560* | 2 | -2 | -1
O=C(CCS(=O)(=O)c1cccs1)Nc1ccc(C(=O)NCc2cccs2)cc1 | 0 | 22948* | 1 | 1 | -1
CCC(CC)C(=O)NCCc1ccc(S(N)(=O)=O)cc1 | 6 | 21021* | 4 | 1 | 7
CC1Cc2ccccc2N1C(=O)CSc1nnc(N)s1 (centres undefined) | 15 | 4381 | 9 | 3 | 6
COc1cccc(C(C2C(=O)CC(C)(C)CC2=O)C2C(=O)CC(C)(C)CC2=O)c1 | 0 | 3838 | -2 | 10 | 5
N#CC1(C#N)C(C(N)=O)C1c1ccccc1 (centres undefined) | 0 | 2573 | 0 | 1 | 0
O=C(O)COCc1nc2ccccc2[nH]1 | -1 | 25242* | -3 | 2 | 0
COc1ccc(CC(N)c2csc(NC(=O)c3cccs3)n2)cc1 (centres undefined) | -7 | 3237 | 0 | 5 | .
O=C(C1CCC(=O)N1Cc1ccc(F)cc1)N1CCC2(CC1)OCCO2 (centres undefined) | 2 | 2815 | 0 | -1 | -5
O=C(O)c1ccccc1C(=O)NCc1cccnc1 | 2 | 2396 | 0 | -3 | 0
CCOc1c(Cl)cc(CNCC(C)C)cc1OC | -7 | 24375* | ? | -3 | 5
Cc1ccc2cc(-c3noc(C(C)(C)C)n3)c(=O)[nH]c2c1 | 3 | 22460* | 2 | 2 | -3
COc1ccccc1NC(=O)CSc1nnc(-c2ccccn2)n1Cc1ccco1 | -2 | 5786 | 0 | -5 | -8
SMILES | BoNT-F LC inh | Autofluor counter | BoNT A protease | Anthrax LF prot | MazEF act
Clc1ccc(CNc2ccc(CNc3ncn[nH]3)cc2)cc1 | -5 | 9836 | 0 | -1 | 10
O=S(=O)(Nc1ccccc1)c1cccc2nsnc12 | ? | 3667 | -3 | -3 | -1
CCOc1cc(CN2CCN(c3cccc(C(F)(F)F)c3)CC2)ccc1O | -1 | 20233* | 1 | -3 | -2
CC(C)=CCN1CCN(Cc2cccnc2)CC1CCO (centres undefined) | 1 | 2204 | 0 | 0 | 8
Clc1ccccc1CSc1snnc1-c1ccccc1 | -4 | 20983* | ? | -2 | -13
O=C(/C=C/c1c(Cl)cccc1Cl)Nc1ccncc1 | 0 | 20186* | 0 | 0 | 11
CC12CN(C(=O)c3ccc(Cl)cc3)C3(C#N)CC1CCC23C (centres undefined) | -12 | 22214* | ? | -1 | -4
C=CCNc1nc(Cl)nc(NC2CCCCC2)n1 | ? | 3932 | -4 | -7 | 7
CC1(C)N=C(c2ccc(Cl)cc2Cl)C(=O)N1 | 2 | 22553* | 3 | 2 | 4
CC(C)(O)c1[nH]c2cc(F)ccc2c1C(C)(C)O | 7 | 2970 | 0 | 1 | 6
CC(C)C[C@H]1COc2cccc(N3CCC[C@H]3CO)c2S(=O)(=O)N1 | -3 | 6218 | 0 | -6 | .
COc1ccc(-c2c(C(=O)O)nc3ccccc3c2C(=O)O)cc1 | 0 | 16308* | 0 | -3 | 1
Cc1nc2oc3c(NCC4CCCO4)ncnc3c2c2c1COC(C)(C)C2 (centres undefined) | -2 | 22824* | 1 | -3 | 0
Cc1ccc(/C=C2/CCc3c([nH]c4ccccc34)C2=O)cc1 | 3 | 23420* | 0 | 1 | -1
COC(=O)CNC(=O)c1c(-c2ccccc2Cl)noc1C | -1 | 2239 | 0 | 1 | -2
Nc1cc(SCc2ccc(Cl)cc2Cl)ncn1 | 6 | 3910 | -1 | -4 | 56*
Cc1ccc(-c2ccc(=O)n(CC(=O)Nc3cccc(C(=O)N4CCN(C)CC4)c3)n2)cc1 | 2 | 19402* | ? | -9 | -13
COc1cc(C(=O)O[C@H]2C/C(C)=C/CC[C@@]3(C)O[C@@H]3[C@H](O)[C@@H]2C(C)C)cc(OC)c1OC | -5 | 3233 | 1 | -2 | 0
O=C(Nc1nccs1)c1ccc(NC(=O)c2ccco2)cc1 | -6 | 17273* | -2 | -4 | 11
COc1cc(CNCCSc2nnnn2C)cc(OC)c1OC | -4 | 8512 | -1 | -3 | 8
NC(=O)CC(NC(=O)c1ccccc1)c1ccc(NCCN2CCCCC2)c([N+](=O)[O-])c1 (centres undefined) | -8 | 3351 | 0 | -12 | 1
Cc1ccccc1Oc1ncccc1C(=O)/C(C#N)=C/N(C)C | -1 | 23141* | -2 | -1 | -17
Cc1cnc(NC(=O)C(C)N2C(=O)C3CC=CCC3C2=O)s1 (centres undefined) | -4 | 17257* | -3 | -2 | 6
O=C(CCc1ccccc1)NC(=S)Nc1cc(C(F)(F)F)ccc1N1CCOCC1 | -2 | 19113* | 2 | 0 | -11
CCOC(=O)[C@H]1[C@H]2COc3ccccc3[C@@H]2N2C(=O)CN(Cc3ccc(C)cc3)C(=O)[C@@]12C | -3 | 2989 | 0 | 6 | 542*
CCOc1ccc2nc(NC(=O)Nc3ccccc3)sc2c1 | 5 | 3749 | 0 | -1 | 5
COc1ccc(OC)c(-c2cc(C(=O)Nc3c(C)n(C)n(-c4ccccc4)c3=O)no2)c1 | -4 | 16603* | -1 | -5 | 1
